Screens: PubChem BioAssay, National Center for Advancing Translational Sciences (NCATS)
Most compounds without a hit are left out; they make up all but 19% or so of the library.
IL-1B inflam inh = qHTS for Inhibitors of Inflammasome Signaling: IL-1-beta AlphaLISA Primary Screen; AID 743279, 2014; THP-1 LPS/ATP IL-1B secretion, AlphaLISA, 16 h; stronger effect = lower value; activity change, % at 57.5 µM; 4.7% of 360,000 active; in the data active = activity change below about -50%; inconclusive = mostly about -30% to -49%; note: % is set by controls: 0 for no effect and ±100 for the full control effect
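Secreted IL-1B measured by AlphaLISA bead assay after 16 h compound exposure of THP-1 cells; compounds (final up to 57.5 uM) added 1 h before LPS (250 ng/mL) and ATP (1.25 mM) stimulation; lower signal means less secretion.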
DT40 TDP1 CPT = qHTS for Inhibitors of human tyrosyl-DNA phosphodiesterase 1 (TDP1): qHTS in cells in presence of CPT; chicken DT40 Tdp1-/-;hTDP1 cells + 20 nM CPT, ATP luminescence, 48 h; Potency, µM (doses to about 46.2 µM), without a hit: top-dose activity change, negative = growth inhibition, usual class: inhibitors; 12% of 420,000 active; note: potency is the fitted concentration of half-maximal effect; % is set by controls: 0 for no effect and ±100 for the full control effect; nearly all actives have a fitted effect of over 55% in size
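Chicken DT40 Tdp1-/- cells complemented with human TDP1, 400 cells/well, exposed to compounds plus 20 nM camptothecin for at least 48 h at 37 C; viability read as ATP content by CellTiter-Glo luminescence.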
TDP1 cell noCPT = qHTS for Inhibitors of human tyrosyl-DNA phosphodiesterase 1 (TDP1): qHTS in cells in absence of CPT; DT40 Tdp1-/- hTDP1 cells, no CPT, ATP luminescence, 48 h; AID 686978, 2013; Potency, µM (highest dose often 46.2 µM), inactives show at the top dose activity change, negative = growth inhibition, most hits filed as inhibitors; 15% of 420,000 active; note: potency is the fitted concentration of half-maximal effect; % is set by controls: 0 for no effect and ±100 for the full control effect; nearly all actives have a fitted effect of over 55% in size
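Compound effects on proliferation are scored in DT40 Tdp1-/-;hTDP1 cells in the absence of CPT. ATP levels (CellTiter-Glo luminescence) are recorded after a ≥48 hr, 37 °C incubation.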
HepG2 tox = qHTS for Inhibitors of TGF-b: Cytotox Counterscreen; AID 588856, 2011; Potency, µM (highest dose often 46.1 µM), without a hit: at the top dose activity change, negative = cytotoxicity, usual class: cytotoxic; HepG2 CAGA-GFP viability, ATP luminescence, 18 h; 0.76% of 410,000 active; note: potency is the fitted concentration of half-maximal effect
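HepG2 CAGA-GFP cells (1000/well, DMEM with 1% FBS) received compound, then TGF-beta at 500 pg/mL final, and were incubated 18 hours at 37 degrees C. Viability was read by CellTiter-Glo luminescence. Media-only wells were set as complete cell-killing and DMSO as no toxicity.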
S-ASM inh = Inhibitors of Secretory Acid Sphingomyelinase (S-ASM): qHTS; placental ASM, HMU-PC fluorogenic substrate, 60 min; Potency, µM (series often up to 57.5 µM), for inactives: at the top dose activity change, negative = inhibition, usual class: inhibitors; 0.006% of 340,000 active; AID 504937, 2011; note: potency is the fitted concentration of half-maximal effect
Target sequence (P17405 47-631 limits assumed): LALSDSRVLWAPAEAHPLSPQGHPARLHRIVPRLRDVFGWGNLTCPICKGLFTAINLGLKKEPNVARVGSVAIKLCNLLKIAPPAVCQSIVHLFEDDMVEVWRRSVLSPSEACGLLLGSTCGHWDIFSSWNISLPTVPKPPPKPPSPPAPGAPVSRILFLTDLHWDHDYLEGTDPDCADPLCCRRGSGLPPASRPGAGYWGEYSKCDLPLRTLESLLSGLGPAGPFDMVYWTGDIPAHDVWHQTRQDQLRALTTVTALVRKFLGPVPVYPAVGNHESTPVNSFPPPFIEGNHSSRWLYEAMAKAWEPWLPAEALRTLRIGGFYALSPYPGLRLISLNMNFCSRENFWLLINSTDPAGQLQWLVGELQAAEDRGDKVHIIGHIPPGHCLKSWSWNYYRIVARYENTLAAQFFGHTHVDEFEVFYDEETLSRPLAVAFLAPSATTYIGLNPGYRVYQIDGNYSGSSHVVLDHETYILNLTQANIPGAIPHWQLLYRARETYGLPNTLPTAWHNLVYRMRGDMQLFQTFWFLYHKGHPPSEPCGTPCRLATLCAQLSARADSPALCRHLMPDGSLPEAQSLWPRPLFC
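HMU-PC0 cleavage (9 uM final) by human placental ASM, 60 min at 37 °C following 10 min compound exposure at RT; stopped at pH 10, fluorescence Ex 386/Em 447 nm.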
TGFb SMAD3 inh = qHTS for Inhibitors of TGF-b. AID 588855, 2011. 1.2% of 410,000 active. HepG2 CAGA-GFP TGF-b/SMAD3 reporter, GFP fluorescence, 18 h; TGF-beta stimulated, 500 pg/mL final. Potency, µM (titrated, usually from 46.1 µM), without a hit: top-dose activity, negative = inhibition, hits mostly inhibitors; note: potency is the fitted concentration of half-maximal effect; % is set by controls: 0 for no effect and ±100 for the full control effect; nearly all actives have a fitted effect of over 65% in size
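Cell-based qHTS in HEPG2 carrying a CAGA-GFP Smad reporter; compounds added before 500 pg/mL final TGF-beta, 18 h incubation at 37 degrees C, GFP fluorescence quantified per cell by imaging cytometry.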
* marks the source's active call; other numbers are inactive results; i = inactive; ? = inconclusive; . = not tested or not shown; [ ] = dose if it differs, or a comment. Unless noted, calls come from the whole dose curve; as a rule, active = well fitted curve in the direction sought with a large enough effect; inconclusive = small, poorly fitted or top-dose-only effect, or another doubt; inactive = no such curve, though single readings can be large; an effect the other way counts as inactive or inconclusive.

SMILES	IL-1B inflam inh	DT40 TDP1 CPT	TDP1 cell noCPT	HepG2 tox	S-ASM inh	TGFb SMAD3 inh
Cc1cc(C)cc(OCC(=O)NC2CCCc3ccccc32)c1 (centres undefined)	-28.9	-22.5%	?	-25.6%	5.9%	-24.6%
O=C(NCCCN1CCN(c2cccc(Cl)c2)CC1)c1cnn(-c2ccc(F)cc2)c1-n1cccc1	.	.	.	10µM*	.	?
Cc1cc(C)cc(N(C(=O)c2csnn2)C(C(=O)NC2CCCC2)c2cccnc2)c1 (centres undefined)	12.8	-10.2%	-21.6%	-30.0%	-0.4%	?
NNC(=O)c1ccc(-c2cccc([N+](=O)[O-])c2)o1	-25.0	?	-9.6%	-5.3%	-2.4%	-1.7%
O=C1COc2ccc(C(=O)COC(=O)/C=C/c3ccc(Br)o3)cc2N1	0.0	-29.0%	-25.5%	-7.2%	0.2%	-11.4%
O=c1[nH]c2cccc(Cl)c2c2ccccc12	10.1	-10.7%	-13.3%	-8.6%	.	7.0%
O=C(NCC1CCCO1)C(C(=O)c1ccccc1)n1ccccc1=O (centres undefined)	8.2	?	10.3µM*	-1.2%	1.9%	5.5%
Cc1ccc2nc(-c3cc(NC(=O)c4ccc5c(c4)OCCO5)ccc3Cl)oc2c1	.	?	16.4µM*	-22.5%	.	-0.9%
COc1ccc(NC(=O)Cn2c(=O)c3ccccc3n3nncc23)c(OC)c1	.	6.5%	?	-14.3%	.	-22.7%
CC(CCc1ccccc1)NC(=O)c1cccc(F)c1 (centres undefined)	-5.3	?	?	-44.4%	-0.6%	11.2µM*
CCCCn1c(=NC(=O)c2cccnc2)c(C(=O)OCC)cc2c(=O)n3ccccc3nc21	5.1	23.1µM*	16.4µM*	-2.0%	314.3%	12.8%
Cc1c(Cc2ccccc2)c(=O)oc2cc(OCc3ccc(C(=O)O)cc3)ccc12	-13.6	2.0%	-4.9%	-12.5%	61.0%	-6.8%
O=C(NNC1=NCCCCC1)Nc1cccc(Cl)c1	-1.3	20.9%	-4.5%	15.5%	1.7%	9.6%
C[C@H]1CN([C@@H](C)CO)S(=O)(=O)c2ccc(Br)cc2O[C@@H]1CN(C)C(=O)Cc1cccnc1	10.7	16.1%	4.7%	-16.9%	.	3.9%
Cc1cccc(C(=O)Nc2cccc(C(=O)OCc3cc(=O)n4ccsc4n3)c2)c1	.	4.3%	-16.6%	-29.0%	.	-5.1%
CCNc1c(NC(=O)c2cccs2)c(=O)oc2ccccc12	-1.6	1.9%	-24.4%	-6.2%	1.0%	8.6%
CC1(C(=O)O)CCCN(C(=O)c2ccc3c(c2)C(C)(C)CCC3(C)C)C1 (centres undefined)	36.6	-0.3%	-2.1%	-6.0%	.	-3.2%
Cc1ccccc1SCC(=O)N/N=C/c1ccc(F)cc1	-4.1	?	3.8%	-2.2%	-2.1%	0.0%
Cc1cc(-c2nc3cc(F)ccc3s2)ccc1N	-75.5*	-17.3%	-5.5%	-18.1%	i	?
COc1ccc(OC)c(NC(=O)Nc2nc(C(N)c3ccccc3Cl)cs2)c1 (centres undefined)	-51.2*	?	?	-41.6%	.	-20.8%
Cc1ccc(SCC(=O)Nc2ccc3oc(-c4cccc(C)c4)nc3c2)cc1	.	?	14.6µM*	-19.4%	.	0.4%
CCC(=O)NNC(=O)CSc1nnc(-c2ccccc2)c(-c2ccccc2)n1	7.3	-8.2%	-10.7%	6.5%	-1.5%	2.3%
COc1cc(C2C(C#N)=C(C)NC3=C2C(=O)c2ccccc23)cc(OC)c1OC (centres undefined)	50.1	1.03µM*	0.581µM*	-31.7%	-13.7%	?
O=C(/C=C/c1ccc(NC(=O)c2ccccc2-c2ccccc2C(=O)O)cc1)c1ccccc1	-61.5*	-18.6%	?	-70.1%	85.2%	?
Cc1ccc(Cl)cc1N1CCN(C(=O)CCc2nnc3n(C)c(=O)c4ccccc4n23)CC1	.	-29.2%	-32.3%	-9.2%	.	-4.8%
SMILES	IL-1B inflam inh	DT40 TDP1 CPT	TDP1 cell noCPT	HepG2 tox	S-ASM inh	TGFb SMAD3 inh
Cc1ccc(CN(C)C(=O)COC(=O)CSc2ccc([N+](=O)[O-])cc2)cc1	4.1	?	16.4µM*	3.2%	-2.8%	0.0%
Cn1c(/C=C/N(Cc2ccccc2)c2ccccc2)c([N+](=O)[O-])c(=O)n(C)c1=O	-6.4	?	?	9.1%	-11.0%	7.1%
Cc1ccc(NC(=O)CSc2ncnc3ccccc23)cc1S(=O)(=O)N1CCCCC1	-95.5*	25.9µM*	?	-20.3%	-1.5%	?
CCn1ccc2c(OCC(=O)NCc3ccccc3)cccc2c1=O	.	-7.6%	?	-10.1%	.	-1.1%
COc1ccc(OC)c(-c2csc(NC(=O)CN3C(=O)C4CCCCC4C3=O)n2)c1 (centres undefined)	-56.1*	-25.3%	-15.5%	-40.0%	-7.8%	-4.2%
CC1CCC(Nc2ncnc3onc(-c4ccc(Cl)cc4)c23)CC1 (centres undefined)	.	?	?	2.1%	.	13.1%
COCCCNC(=O)C1CCCN(S(C)(=O)=O)C1 (centres undefined)	0.9	-10.8%	-3.4%	3.55µM*	4.4%	8.8%
Cc1cc(NC(=O)CSc2nc(C3CCCCC3)nc3ccccc23)no1	-28.6	?	?	-5.0%	-1.7%	16.8%
CCOC(=O)c1ccc(NC(=O)c2ccc3c(c2)CCN3S(=O)(=O)c2ccc(Cl)cc2)cc1	.	7.31µM*	?	-10.2%	.	7.7%
CCCCn1c(NC(=O)c2ccc(Br)o2)c(S(=O)(=O)c2ccccc2)c2nc3ccccc3nc21	0.8	?	?	-5.3%	301.0%	-37.7%
CC/C(=N\NC(=O)Cc1ccc(Br)cc1)c1cccs1	0.0	-11.1%	-7.4%	-1.3%	1.6%	-3.4%
COc1ccc(Br)cc1/C=C/c1ccc2cccc(O)c2n1	59.9	?	20.6µM*	-17.8%	0.9%	10.9%
